Measurements reported in PubChem BioAssay (Tox21).
Results filed as inconclusive are left out. Calls of active or inactive are those of the source. Calls follow the shape of the dose curve; as a rule, active = well fitted curve in the direction sought with a large enough effect in the repeat runs; inconclusive = weak or mixed curves; inactive = no such curve, though single readings can be large; an effect the other way counts as inactive or inconclusive.

Assays:
[1] = A CellTox Green Cytotoxicity Assay to monitor cytotoxicity in HEK293 cells - 24 hour (AID 1224875); also: nearly all actives have a fitted effect of over 45% in size; also: potency is read from the fitted curve at half-maximal effect; as to activity change: series mostly up to about 77 µM
In short: (§1)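 Read-out: fluorescence of a cell-impermeant cyanine dye staining DNA of dead cells, proportional to cytotoxicity. HEK293, 600 cells/well with reagent, compound (23 nL DMSO) added after 5 h; reads at 0, 8, 16, 24, 32, 40 h.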

[2] = A CellTox Green Cytotoxicity Assay to monitor cytotoxicity in HepG2 cells - 16 hour (AID 1224876); also: nearly all actives have a fitted effect of over 45% in size; also: potency is read from the fitted curve at half-maximal effect
In short: (§2)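 HepG2, 600 cells/well premixed w/ CellTox Green; 5 h settle, 37 C/5% CO2; pintool cpd add (DMSO); 37 C, 40 h; fluorescence read at 0, 8, 16, 24, 32, 40 h.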

[3] = qHTS RealTime-Glo MT Cell Viability Assay in HepG2 cells - 32 hour (AID 1224877); also: nearly all actives have a fitted effect of over 55% in size
In short: (§3)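 Viability was tracked continuously by NanoLuc luminescence from prosubstrate reduced by living HepG2 cells, at successive time points over 40 h of compound exposure. Cells with reagent were preincubated 5 h at 37 °C before compound addition.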

[4] = A CellTox Green Cytotoxicity Assay to monitor cytotoxicity in HepG2 cells - 24 hour (AID 1224878); also: nearly all actives have a fitted effect of over 45% in size; also: potency is read from the fitted curve at half-maximal effect
In short: as §2

[5] = A CellTox Green Cytotoxicity Assay to monitor cytotoxicity in HepG2 cells - 40 hour (AID 1224879); also: nearly all actives have a fitted effect of over 40% in size; also: potency is read from the fitted curve at half-maximal effect
In short: as §2

[6] = qHTS RealTime-Glo MT Cell Viability Assay in HEK293 cells - 0 hour (AID 1224880); also: top concentration of the series differs between compounds; nearly all actives have a fitted effect of over 45% in size
In short: (§4)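 Luminescence readout at each listed time point; HEK293, 600 cells/well, RealTime-Glo MT reagent added with cells; compounds pinned (23 nL in DMSO) after 5 h at 37 C; continuous culture at 37 C.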

[7] = A CellTox Green Cytotoxicity Assay to monitor cytotoxicity in HEK293 cells - 32 hour (AID 1224881); also: nearly all actives have a fitted effect of over 40% in size; also: potency is read from the fitted curve at half-maximal effect
In short: as §1

[8] = A CellTox Green Cytotoxicity Assay to monitor cytotoxicity in HepG2 cells - 0 hour (AID 1224882); also: nearly all actives have a fitted effect of over 35% in size
In short: as §2

[9] = A CellTox Green Cytotoxicity Assay to monitor cytotoxicity in HepG2 cells - 32 hour (AID 1224883); also: nearly all actives have a fitted effect of over 50% in size; also: potency is read from the fitted curve at half-maximal effect
In short: as §2

[10] = A CellTox Green Cytotoxicity Assay to monitor cytotoxicity in HEK293 cells - 8 hour (AID 1224884); also: nearly all actives have a fitted effect of over 35% in size
In short: as §1

[11] = qHTS RealTime-Glo MT Cell Viability Assay in HepG2 cells - 16 hour (AID 1224885); also: nearly all actives have a fitted effect of over 50% in size
In short: as §3

[12] = qHTS RealTime-Glo MT Cell Viability Assay in HEK293 cells - 24 hour (AID 1224886); also: nearly all actives have a fitted effect of over 50% in size; also: potency is read from the fitted curve at half-maximal effect; as to activity change, negative = cytotoxicity: top concentration of the series differs between compounds
In short: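 Viability tracked continuously by luminescence as live cells reduce a prosubstrate for NanoLuc; HEK293 cells preincubated 5 h, compound-treated at 37 C, and read at 0, 8, 16, 24, 32 and 40 h.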

[13] = qHTS RealTime-Glo MT Cell Viability Assay in HEK293 cells - 8 hour (AID 1224887); also: nearly all actives have a fitted effect of over 50% in size; also: potency is read from the fitted curve at half-maximal effect; as to activity change, negative = cytotoxicity: top concentration of the series differs between compounds
In short: as §4

[14] = A CellTox Green Cytotoxicity Assay to monitor cytotoxicity in HEK293 cells - 16 hour (AID 1224888); also: nearly all actives have a fitted effect of over 35% in size
In short: as §1

[15] = qHTS RealTime-Glo MT Cell Viability Assay in HepG2 cells - 0 hour (AID 1224889); also: nearly all actives have a fitted effect of over 50% in size
In short: as §3

[16] = A CellTox Green Cytotoxicity Assay to monitor cytotoxicity in HepG2 cells - 8 hour (AID 1224890); also: nearly all actives have a fitted effect of over 45% in size
In short: as §2

[17] = qHTS assay to identify small molecule antagonists of the estrogen receptor alpha (ER-alpha) signaling pathway using the BG1 cell line in the presence of 0.1 nM 17-beta-estradiol - cell viability counter screen (AID 1259241); also: nearly all actives have a fitted effect of over 40% in size
In short: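 VM7Luc4E2 cells (endogenous ER-alpha, 4×ERE-luciferase), hormone-starved 5 days in charcoal-stripped FBS, were treated with compounds plus 0.1 nM 17beta-estradiol for 22 hr at 37C; viability read in same wells as CellTiter-Fluor live-cell protease fluorescence.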

[18] = qHTS assay to identify small molecule antagonists of the androgen receptor (AR) signaling pathway using the MDA cell line in the presence of 0.5 nM R1881 - cell viability counter screen (AID 1259242); also: nearly all actives have a fitted effect of over 45% in size
In short: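 Live-cell protease fluorescence, CellTiter-Fluor, 30 min at 37C. Cells: MDA-kb2, 3,000/well, preincubated 5 hr. Compounds plus 0.5 nM R1881 final, 16 hr, 37C, 0% CO2.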

[19] = biological target: Estrogen receptor (Homo sapiens) (UniProt P03372); test: qHTS assay to identify small molecule antagonists of the estrogen receptor alpha (ER-alpha) signaling pathway using the BG1 cell line in the presence of 0.1 nM 17-beta-estradiol (AID 1259244); also: nearly all actives have a fitted effect of over 50% in size; also: potency is read from the fitted curve at half-maximal effect
In short: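 Luminescence after ONE-Glo (30 min, room temperature) measured ERE-luciferase activity in VM7Luc4E2 cells treated 22 h with compound and 0.1 nM final 17beta-estradiol as stimulator.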

[20] = biological target: Androgen receptor (Homo sapiens) (UniProt P10275); test: qHTS assay to identify small molecule antagonists of the androgen receptor (AR) signaling pathway using the MDA cell line in the presence of 0.5 nM R1881 (AID 1259243); also: nearly all actives have a fitted effect of over 50% in size
In short: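 MDA-kb2, MMTV-luc (AR/GR elements); 3,000 cells/well; cpd + 0.5 nM R1881 final; 16 hr 37C, 0% CO2; ONE-Glo 30 min RT; luminescence.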
% is scaled to controls: 0 for no effect and ±100 for the full control effect.

Chain of Estrogen receptor (Homo sapiens) (P03372 whole entry, looked up): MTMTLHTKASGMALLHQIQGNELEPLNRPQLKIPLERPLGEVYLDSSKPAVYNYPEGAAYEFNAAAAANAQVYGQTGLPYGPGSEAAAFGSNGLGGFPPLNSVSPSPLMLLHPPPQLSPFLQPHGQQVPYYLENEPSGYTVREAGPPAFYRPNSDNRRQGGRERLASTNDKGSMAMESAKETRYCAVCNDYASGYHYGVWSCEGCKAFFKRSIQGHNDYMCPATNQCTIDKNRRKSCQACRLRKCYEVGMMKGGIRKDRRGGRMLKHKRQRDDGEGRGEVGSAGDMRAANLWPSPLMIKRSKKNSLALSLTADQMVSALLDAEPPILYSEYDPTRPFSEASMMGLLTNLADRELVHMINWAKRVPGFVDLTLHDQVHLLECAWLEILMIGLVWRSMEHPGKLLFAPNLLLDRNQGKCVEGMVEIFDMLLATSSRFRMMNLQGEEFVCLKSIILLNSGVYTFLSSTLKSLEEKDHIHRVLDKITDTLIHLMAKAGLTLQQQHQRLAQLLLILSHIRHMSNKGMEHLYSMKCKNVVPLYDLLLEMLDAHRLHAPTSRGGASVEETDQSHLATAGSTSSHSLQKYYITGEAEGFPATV
Chain of Androgen receptor (Homo sapiens) (P10275 whole entry, looked up): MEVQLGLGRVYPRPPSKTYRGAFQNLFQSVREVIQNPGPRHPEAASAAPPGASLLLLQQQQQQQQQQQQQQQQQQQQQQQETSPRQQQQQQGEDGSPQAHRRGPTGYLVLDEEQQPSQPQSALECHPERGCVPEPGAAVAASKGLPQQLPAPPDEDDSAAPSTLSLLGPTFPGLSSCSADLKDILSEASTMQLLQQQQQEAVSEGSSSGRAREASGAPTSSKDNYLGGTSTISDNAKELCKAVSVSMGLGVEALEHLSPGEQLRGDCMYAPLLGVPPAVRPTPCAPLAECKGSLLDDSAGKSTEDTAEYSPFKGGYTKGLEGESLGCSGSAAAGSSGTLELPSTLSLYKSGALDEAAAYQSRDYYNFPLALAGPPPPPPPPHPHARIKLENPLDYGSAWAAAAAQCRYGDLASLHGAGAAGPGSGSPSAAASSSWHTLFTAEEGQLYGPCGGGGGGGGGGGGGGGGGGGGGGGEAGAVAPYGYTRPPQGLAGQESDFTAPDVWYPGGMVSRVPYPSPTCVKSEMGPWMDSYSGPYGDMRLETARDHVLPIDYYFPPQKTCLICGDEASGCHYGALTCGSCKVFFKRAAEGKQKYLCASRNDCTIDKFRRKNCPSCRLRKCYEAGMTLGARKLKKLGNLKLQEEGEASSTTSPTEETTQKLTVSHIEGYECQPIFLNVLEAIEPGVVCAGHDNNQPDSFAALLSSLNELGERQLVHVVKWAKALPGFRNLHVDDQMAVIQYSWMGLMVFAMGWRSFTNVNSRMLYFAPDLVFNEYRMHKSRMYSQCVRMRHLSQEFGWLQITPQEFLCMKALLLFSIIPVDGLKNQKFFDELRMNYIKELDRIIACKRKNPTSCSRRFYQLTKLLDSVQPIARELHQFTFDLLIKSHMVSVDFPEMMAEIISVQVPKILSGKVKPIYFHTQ

C/C(=C\c1ccc(C(=O)O)cc1)c1ccc2c(c1)C(C)(C)CCC2(C)C
inactive: Potency [1] | Potency [2] | Potency [3] | Potency [4] | Potency [5] | Potency [6] | Potency [7] | Potency [8] | Potency [9] | Potency [10] | Potency [11] | Potency [12] | Potency [13] | Potency [14] | Potency [15] | Potency [16] | Potency [17] | Potency [18]

Nc1ccc(Oc2cccc(Oc3ccc(N)cc3)c2)cc1
active: Potency [19] 8.63 µM
inactive: Potency [1] | Potency [2] | Potency [3] | Potency [4] | Potency [5] | Potency [7] | Potency [8] | Potency [9] | Potency [10] | Potency [11] | Potency [12] | Potency [13] | Potency [15] | Potency [16] | Potency [17] | Potency [18]

[Cl][Sc]([Cl])[Cl]
inactive: Potency [1] | Potency [2] | Potency [3] | Potency [4] | Potency [5] | Potency [6] | Potency [7] | Potency [8] | Potency [9] | Potency [10] | Potency [11] | Potency [12] | Potency [13] | Potency [15] | Potency [16] | Potency [18] | Potency [20] | Potency [19]

S=C1NC=NC2N=CNC12 (stereo not drawn)
inactive: Potency [1] | Potency [2] | Potency [3] | Potency [4] | Potency [5] | Potency [6] | Potency [7] | Potency [8] | Potency [9] | Potency [10] | Potency [11] | Potency [13] | Potency [14] | Potency [15] | Potency [16] | Potency [17]
active: Potency [12] 21.9 µM

CC(=O)CC(N)=O
inactive: Potency [1] | Potency [2] | Potency [3] | Potency [4] | Potency [5] | Potency [6] | Potency [7] | Potency [8] | Potency [9] | Potency [10] | Potency [11] | Potency [12] | Potency [13] | Potency [14] | Potency [15] | Potency [16] | Potency [17] | Potency [19]

CCCCCc1ccc(O)cc1
inactive: Potency [3] | Potency [6] | Potency [8] | Potency [11] | Potency [15] | Potency [17] | Potency [19]
active: Potency [1] 38.9 µM | Potency [2] 49 µM | Potency [4] 49 µM | Potency [5] 43.6 µM | Potency [7] 34.7 µM | Potency [9] 49 µM | Potency [13] 21.9 µM

C=C(C)CCO
inactive: Potency [1] | Potency [2] | Potency [3] | Potency [4] | Potency [5] | Potency [6] | Potency [7] | Potency [8] | Potency [9] | Potency [10] | Potency [11] | Potency [12] | Potency [14] | Potency [15] | Potency [16] | Potency [18] | Potency [20] | Potency [19]

CCOC=C(C(=O)OCC)C(=O)OCC
inactive: Potency [1] | Potency [2] | Potency [3] | Potency [4] | Potency [5] | Potency [6] | Potency [7] | Potency [8] | Potency [9] | Potency [10] | Potency [11] | Potency [12] | Potency [14] | Potency [16] | Potency [17] | Potency [18] | Potency [20] | Potency [19]

O=C(c1ccccc1)c1ccc(Cl)cc1
inactive: Potency [1] | Potency [2] | Potency [3] | Potency [4] | Potency [5] | Potency [7] | Potency [8] | Potency [9] | Potency [10] | Potency [11] | Potency [12] | Potency [13] | Potency [14] | Potency [15] | Potency [16] | Potency [17] | Potency [19]

C=CC(=O)OCCOC1C2CCC1C1CC=CC12 (stereo not drawn)
inactive: activity change [1] 0.179% [at 15.8 µM, active compounds read high] | cytotoxicity increase [2] -1.04% [at 15.8 µM] | activity change, negative = cytotoxic [3] 3.75% [at 15.8 µM] | cytotoxicity [4] -5.89% [at 15.8 µM] | cytotoxicity increase [5] -11.6% [at 15.8 µM] | activity change, negative = cytotoxicity [6] 4.39% [at 15.8 µM] | cytotoxicity increase [7] -0.486% [at 15.8 µM] | cytotoxicity [8] -3.66% [at 15.8 µM] | cytotoxicity increase [9] -7.81% [at 15.8 µM] | cytotoxicity increase [10] -0.0811% [at 15.8 µM] | activity change, negative = cytotoxic [11] 0.672% [at 15.8 µM] | activity change, negative = cytotoxicity [12] -2.24% [at 15.8 µM] | activity change [14] -0.617% [at 15.8 µM, active compounds read high] | cytotoxicity increase [16] -9.41% [at 15.8 µM] | activity change, negative = cytotoxicity [17] 0.54% [at 19 µM] | viability change, negative = cytotoxic [18] 0.35% [at 19 µM] | activity, negative = inhibition [20] -0.369% [at 19 µM] | activity change, negative = inhibition [19] 2.43% [at 19 µM]

Cc1ccc2n[nH]nc2c1
inactive: Potency [1] | Potency [2] | Potency [3] | Potency [4] | Potency [5] | Potency [6] | Potency [7] | Potency [8] | Potency [9] | Potency [10] | Potency [11] | Potency [12] | Potency [14] | Potency [15] | Potency [16] | Potency [17] | Potency [19]

O=c1[nH]cccc1O
inactive: Potency [1] | Potency [2] | Potency [3] | Potency [4] | Potency [5] | Potency [6] | Potency [7] | Potency [8] | Potency [9] | Potency [10] | Potency [11] | Potency [12] | Potency [13] | Potency [14] | Potency [15] | Potency [16] | Potency [17] | Potency [18] | Potency [19]

COc1cc(C(C)C)ccc1C
inactive: activity change [1] -1.5% [at 15.8 µM, active compounds read high] | cytotoxicity increase [2] -12.9% [at 15.8 µM] | activity change, negative = cytotoxic [3] 7.91% [at 15.8 µM] | cytotoxicity [4] -14.9% [at 15.8 µM] | cytotoxicity increase [5] -18.2% [at 15.8 µM] | activity change, negative = cytotoxicity [6] 6.56% [at 15.8 µM] | cytotoxicity increase [7] -4.81% [at 15.8 µM] | cytotoxicity [8] -8.39% [at 15.8 µM] | cytotoxicity increase [9] -14.3% [at 15.8 µM] | cytotoxicity increase [10] -0.16% [at 15.8 µM] | activity change, negative = cytotoxic [11] -0.349% [at 15.8 µM] | activity change, negative = cytotoxicity [12] 0.818% [at 15.8 µM] | activity change, negative = cytotoxicity [13] 1.54% [at 15.8 µM] | activity change [14] -2.08% [at 15.8 µM, active compounds read high] | activity change, negative = cytotoxicity [15] -5.12% [at 15.8 µM] | cytotoxicity increase [16] -11.9% [at 15.8 µM] | activity change, negative = cytotoxicity [17] -2.73% [at 19 µM] | viability change, negative = cytotoxic [18] 0.996% [at 19 µM] | activity, negative = inhibition [20] -0.285% [at 19 µM]
